# From paper PMC11208138
# Tests used:
# Test in all cases: cross-link between two proteins; cross-linking mass spectrometry
# [1] = biological target: PHD finger-like domain-containing protein 5A (UniProt Q7RTV0)
# [2] = biological target: Small nuclear ribonucleoprotein Sm D2 (UniProt P62316)
# [3] = biological target: Splicing factor 3B subunit 5 (UniProt Q9BWJ5)
# [4] = biological target: THO complex subunit 4 (UniProt Q86V81)
# Chain of Small nuclear ribonucleoprotein F, P62306 (P62306 whole entry): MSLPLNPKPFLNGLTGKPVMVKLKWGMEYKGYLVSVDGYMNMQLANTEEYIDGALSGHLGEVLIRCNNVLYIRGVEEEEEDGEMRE
# Chain of Small nuclear ribonucleoprotein Sm D2 (P62316 whole entry): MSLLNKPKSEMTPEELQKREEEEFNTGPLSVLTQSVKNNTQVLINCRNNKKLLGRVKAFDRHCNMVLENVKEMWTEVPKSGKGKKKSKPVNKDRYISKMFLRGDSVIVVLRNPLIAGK
# Chain of Splicing factor 3B subunit 5 (Q9BWJ5 whole entry): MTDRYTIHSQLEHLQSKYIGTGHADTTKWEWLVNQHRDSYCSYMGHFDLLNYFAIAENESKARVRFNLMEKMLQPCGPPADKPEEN
# Chain of PHD finger-like domain-containing protein 5A, Q7RTV0 (Q7RTV0 whole entry, the tested form may be a part): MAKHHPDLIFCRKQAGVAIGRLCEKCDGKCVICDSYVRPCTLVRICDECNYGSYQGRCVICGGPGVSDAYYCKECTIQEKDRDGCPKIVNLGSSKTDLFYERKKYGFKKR
# Chain of PHD finger-like domain-containing protein 5A (Q7RTV0 whole entry, the tested form may be a part): as above
# Chain of Splicing factor 3B subunit 1, O75533 (O75533 whole entry): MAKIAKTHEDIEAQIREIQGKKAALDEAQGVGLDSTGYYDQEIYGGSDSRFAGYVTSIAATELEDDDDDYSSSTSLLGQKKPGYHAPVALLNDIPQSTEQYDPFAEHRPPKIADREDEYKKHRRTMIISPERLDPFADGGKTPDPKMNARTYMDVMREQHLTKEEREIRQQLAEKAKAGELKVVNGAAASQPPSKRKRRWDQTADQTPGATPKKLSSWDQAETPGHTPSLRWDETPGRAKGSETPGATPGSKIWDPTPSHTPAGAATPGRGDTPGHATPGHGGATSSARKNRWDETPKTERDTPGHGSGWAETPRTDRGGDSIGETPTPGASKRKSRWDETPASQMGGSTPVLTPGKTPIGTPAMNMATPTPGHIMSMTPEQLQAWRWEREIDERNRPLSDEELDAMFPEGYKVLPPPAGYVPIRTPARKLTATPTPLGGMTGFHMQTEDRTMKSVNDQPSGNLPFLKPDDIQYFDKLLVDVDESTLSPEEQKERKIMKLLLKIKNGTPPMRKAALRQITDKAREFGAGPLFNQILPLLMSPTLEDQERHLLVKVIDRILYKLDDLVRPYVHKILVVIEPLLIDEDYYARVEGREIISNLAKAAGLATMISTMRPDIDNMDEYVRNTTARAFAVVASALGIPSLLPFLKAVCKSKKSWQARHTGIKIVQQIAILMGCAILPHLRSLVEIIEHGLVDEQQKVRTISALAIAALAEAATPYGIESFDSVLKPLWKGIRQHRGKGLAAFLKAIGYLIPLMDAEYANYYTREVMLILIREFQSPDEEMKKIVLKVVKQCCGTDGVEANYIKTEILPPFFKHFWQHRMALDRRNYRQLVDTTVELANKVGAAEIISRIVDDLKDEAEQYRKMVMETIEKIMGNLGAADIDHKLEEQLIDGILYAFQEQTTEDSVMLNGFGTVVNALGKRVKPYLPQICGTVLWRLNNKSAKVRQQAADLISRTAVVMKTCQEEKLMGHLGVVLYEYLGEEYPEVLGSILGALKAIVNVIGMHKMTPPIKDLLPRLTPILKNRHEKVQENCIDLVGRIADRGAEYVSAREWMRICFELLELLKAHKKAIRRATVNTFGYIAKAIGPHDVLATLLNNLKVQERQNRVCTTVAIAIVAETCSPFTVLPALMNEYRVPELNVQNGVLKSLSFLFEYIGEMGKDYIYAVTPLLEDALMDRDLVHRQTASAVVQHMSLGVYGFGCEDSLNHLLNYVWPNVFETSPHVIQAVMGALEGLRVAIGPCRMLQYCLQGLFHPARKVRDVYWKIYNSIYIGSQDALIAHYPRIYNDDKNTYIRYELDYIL
substance,measurement,setting,value
"Splicing factor 3B subunit 1, O75533",listed as a hit,[1],yes
"Small nuclear ribonucleoprotein F, P62306",listed as a hit,[2],yes
"PHD finger-like domain-containing protein 5A, Q7RTV0",listed as a hit,[3],yes
"Enhancer of rudimentary homolog, P84090",listed as a hit,[4],yes
